Several values for one entry are separate records, joined by “and”; a condition that tells them apart may be missing. Identical values can stand only once. Results filed as inconclusive are left out. A structure can be active in one record and inactive in another. Activity calls are given as the source filed them. Unless noted, calls come from the whole dose curve.
Key:
[1] = Nuclear factor erythroid 2-related factor 2/antioxidant responsive element (Nrf2/ARE) small molecule agonists: qHTS cell viability counter screen in human keratinocytes (AID 1919968; active = well fitted curve in the direction sought with a large enough effect in the repeat runs; an effect the other way counts as inactive or inconclusive; note: nearly all actives have a fitted effect of over 55% in size; note: potency is the fitted concentration of half-maximal effect)
Method in brief: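 Stably transfected HaCaT (KeratinoSens), 1,500/well. Test agents in DMSO were applied for 23 h, 37 C/5% CO2. CellTiter-Fluor was incubated 1 h before the fluorescence read.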

[2] = Nuclear factor erythroid 2-related factor 2/antioxidant responsive element (Nrf2/ARE) small molecule agonists: luciferase reporter gene qHTS assay in human keratinocytes (AID 1919969); note: nearly all actives have a fitted effect of over 35% in size; note: potency is the fitted concentration of half-maximal effect
[3] = target: Gonadotropin-releasing hormone receptor (Homo sapiens) (UniProt P30968); assay: Human gonadotropin-releasing hormone receptor (GnRHR) small molecule agonists, calcium flux assay in GnRHR-HEK293 cells (AID 1920063); note: nearly all actives have a fitted effect of over 35% in size
Sequence of Gonadotropin-releasing hormone receptor (Homo sapiens) (P30968 whole entry, looked up): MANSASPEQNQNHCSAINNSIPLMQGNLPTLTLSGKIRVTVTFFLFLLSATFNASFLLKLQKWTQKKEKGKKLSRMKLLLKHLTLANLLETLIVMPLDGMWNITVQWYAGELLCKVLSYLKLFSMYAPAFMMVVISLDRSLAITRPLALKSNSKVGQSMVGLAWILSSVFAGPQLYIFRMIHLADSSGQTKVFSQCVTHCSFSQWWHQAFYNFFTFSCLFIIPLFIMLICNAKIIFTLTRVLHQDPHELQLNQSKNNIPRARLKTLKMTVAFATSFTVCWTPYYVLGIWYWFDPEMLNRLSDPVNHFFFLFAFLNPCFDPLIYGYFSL
Method in brief: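 Stable human GnRHR HEK293 line. 18 h plating, then calcium dye for 1 h at 37 C. Agonist-mode compound addition from DMSO stocks; fluorescence monitored 3 min.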

[4] = target: KiSS-1 receptor (Homo sapiens) (UniProt Q969F8); assay: Human kisspeptin (KISS1R) small molecule agonists, calcium flux assay in KISS1R-HEK293 cells (AID 1920064; active = well fitted curve in the direction sought with a large enough effect in the repeat runs; an effect the other way counts as inactive or inconclusive)
Sequence of KiSS-1 receptor (Homo sapiens) (Q969F8 whole entry, looked up): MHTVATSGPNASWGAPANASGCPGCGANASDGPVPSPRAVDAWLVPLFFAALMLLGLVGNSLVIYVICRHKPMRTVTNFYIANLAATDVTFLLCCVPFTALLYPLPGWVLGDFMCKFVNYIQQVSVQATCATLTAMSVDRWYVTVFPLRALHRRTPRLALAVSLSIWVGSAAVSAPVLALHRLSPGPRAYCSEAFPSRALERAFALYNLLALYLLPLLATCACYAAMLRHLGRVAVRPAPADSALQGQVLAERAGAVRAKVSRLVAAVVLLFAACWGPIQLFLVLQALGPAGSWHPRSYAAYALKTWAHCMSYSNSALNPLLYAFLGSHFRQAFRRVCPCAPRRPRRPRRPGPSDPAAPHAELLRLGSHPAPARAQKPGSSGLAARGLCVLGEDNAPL
Method in brief: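 After overnight (18 h) culture at 37 C/5% CO2, human KISS1R-HEK293 cells received calcium dye for 1 h, then test compound; emission at 540 nm (excitation 480 nm) was tracked for 3 min.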

[5] = G protein-coupled receptor (GPCR) small molecule agonists, calcium flux assay: HEK293 wild type cell line counter screen (AID 1920065)
Method in brief: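 Following 18 h incubation at 37 C/5% CO2, plates got calcium dye for 1 h; compounds, ATP or DMSO were then pinned in and fluorescence followed kinetically (480/540 nm).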

[6] = p53 small molecule agonists, cell-based qHTS assay with human liver microsomes (AID 1963577);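 note: p53 response element beta-lactamase reporter cells with liver microsomes plus NADPH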
Method in brief: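 p53RE-bla cells; 5 h settle, 37 C/5% CO2; cpd + HLM 0.5 mg/mL + NADPH 0.5 mg/mL (final); 16 h 37 C; LiveBLAzer 2 h RT dark; fluorescence readout.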

[7] = p53 small molecule agonists, cell-based qHTS assay with rat liver microsomes (AID 1963578)
Method in brief: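 Rat liver microsome activation: microsomes 0.5 mg/mL, NADPH 0.5 mg/mL final; p53RE-bla cells, 16 h 37 C; LiveBLAzer readout, 2 h RT dark.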

[8] = p53 small molecule agonists, cell-based qHTS assay with human liver microsomes: qHTS cell viability counter screen (AID 1963579); note: nearly all actives have a fitted effect of over 45% in size
Method in brief: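 Luminescent CellTiter-Glo read-out, 30 min at room temperature, gauged cytotoxicity in p53RE-bla cells exposed 16 h at 37 C to DMSO-dissolved compounds with metabolic activation by human liver microsomes and NADPH, each 0.5 mg/mL final.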

[9] = p53 small molecule agonists, cell-based qHTS assay with rat liver microsomes: qHTS cell viability counter screen (AID 1963580); note: nearly all actives have a fitted effect of over 45% in size; note: potency is the fitted concentration of half-maximal effect
Method in brief: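 Counter screen for cytotoxicity under metabolic activation: rat liver microsomes and NADPH, 0.5 mg/mL final each, added with compounds to p53RE-bla HCT-116 cells; 16 h at 37 C, then ATP luminescence read.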

[10] = p53 small molecule agonists, cell-based qHTS assay: qHTS cell viability counter screen (AID 1963581); note: nearly all actives have a fitted effect of over 45% in size
Method in brief: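 qHTS counter screen: 16 h compound exposure at 37 C of p53RE-bla HCT-116 cells (4,000 per well, seeded 5 h prior), cell viability by ATP luminescence.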

[11] = p53 small molecule agonists, cell-based qHTS assay (AID 1963582; active = well fitted activation curve with a large enough effect in the signal ratio in the repeat runs, not every such curve was filed as active; the % refers to the signal ratio)
Method in brief: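 Measured: fluorescence from cleaved LiveBLAzer substrate. System: p53RE-bla cells, 16 h compound treatment at 37 C, 2 h substrate step at room temperature.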

[12] = target: 5-hydroxytryptamine receptor 2A (Homo sapiens) (UniProt P28223); assay: 5-hydroxytryptamine receptor 2A (HTR2A) small molecule antagonists, cell-based qHTS assay (AID 1963586); note: nearly all actives have a fitted effect of over 45% in size; note: potency is the fitted concentration of half-maximal effect
Sequence of 5-hydroxytryptamine receptor 2A (Homo sapiens) (P28223 whole entry, looked up): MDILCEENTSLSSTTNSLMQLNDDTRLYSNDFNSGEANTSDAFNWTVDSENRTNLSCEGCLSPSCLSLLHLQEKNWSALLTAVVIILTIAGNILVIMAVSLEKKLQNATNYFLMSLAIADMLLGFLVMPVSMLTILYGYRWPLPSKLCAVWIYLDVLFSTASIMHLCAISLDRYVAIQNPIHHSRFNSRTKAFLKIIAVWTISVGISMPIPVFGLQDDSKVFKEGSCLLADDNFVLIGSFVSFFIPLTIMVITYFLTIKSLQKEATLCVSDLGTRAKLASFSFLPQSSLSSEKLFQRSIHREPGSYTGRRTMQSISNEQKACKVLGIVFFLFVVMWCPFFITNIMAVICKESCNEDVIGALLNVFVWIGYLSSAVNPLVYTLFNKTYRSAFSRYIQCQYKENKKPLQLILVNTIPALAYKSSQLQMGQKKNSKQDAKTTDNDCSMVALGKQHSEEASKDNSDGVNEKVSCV
Method in brief: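 CHO cells stably expressing human HTR2A were plated for 18 h at 37 C, then loaded with calcium dye for 1 h. Compounds were preincubated 5 min at room temperature before DOI (4 nM solution) was added. Kinetic fluorescence was read for 3 min.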

[13] = target: 5-hydroxytryptamine receptor 2A (Homo sapiens) (UniProt P28223); assay: 5-hydroxytryptamine receptor 2A (HTR2A) small molecule agonists, cell-based qHTS assay (AID 1963587); note: nearly all actives have a fitted effect of over 30% in size; note: potency is the fitted concentration of half-maximal effect
Method in brief: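 HTR2A-CHO cells, plated 18 h at 37 C/5% CO2, dye-loaded 1 h at 37 C; compounds in DMSO added by pin tool (agonist mode). Intracellular calcium flux read as kinetic fluorescence on FDSS over 2 min at 1 s intervals.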

[14] = target: Muscarinic acetylcholine receptor M1 (Homo sapiens) (UniProt P11229); assay: Cholinergic receptor muscarinic 1 (CHRM1) small molecule antagonists, cell-based qHTS assay (AID 1963588); note: nearly all actives have a fitted effect of over 40% in size; note: potency is the fitted concentration of half-maximal effect
Sequence of Muscarinic acetylcholine receptor M1 (Homo sapiens) (P11229 whole entry, looked up): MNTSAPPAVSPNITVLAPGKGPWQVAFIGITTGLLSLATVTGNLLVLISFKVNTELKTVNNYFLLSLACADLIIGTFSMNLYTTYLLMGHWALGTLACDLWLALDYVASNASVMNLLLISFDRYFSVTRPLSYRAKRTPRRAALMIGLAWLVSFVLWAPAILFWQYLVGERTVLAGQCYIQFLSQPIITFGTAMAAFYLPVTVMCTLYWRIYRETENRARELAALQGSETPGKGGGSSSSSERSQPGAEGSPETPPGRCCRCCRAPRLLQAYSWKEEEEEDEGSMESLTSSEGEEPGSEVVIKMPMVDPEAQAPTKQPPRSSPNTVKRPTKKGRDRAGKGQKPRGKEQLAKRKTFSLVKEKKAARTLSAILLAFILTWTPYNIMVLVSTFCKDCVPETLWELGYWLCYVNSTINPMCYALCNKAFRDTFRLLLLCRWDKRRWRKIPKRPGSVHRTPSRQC
Method in brief: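 Compounds were tested at 15 concentrations in three independent runs. Dye-loaded CHRM1-CHO cells were exposed 5 min at room temperature before stimulation by acetylcholine added at 50nM. Intracellular calcium was read kinetically on FDSS for 3 min.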

[15] = target: Muscarinic acetylcholine receptor M1 (Homo sapiens) (UniProt P11229); assay: Cholinergic receptor muscarinic 1 (CHRM1) small molecule agonists, cell-based qHTS assay (AID 1963589); note: nearly all actives have a fitted effect of over 35% in size
Method in brief: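 Kinetic fluorescence (1 s intervals) of calcium-sensitive dye in human M1 CHO cells after compound addition; cells pre-incubated 18 h at 37 C/5% CO2 and dye-loaded 1 h.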

[16] = cAMP Responsive Elements (CRE) small molecule agonists, cell-based qHTS assay (AID 1963590)
Method in brief: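 Test agents in DMSO were incubated 3 h at 37 C/5% CO2 with CRE-bla HEK 293T cells seeded 18 h earlier; LiveBLAzer B/G FRET substrate was added and read after 2 h at room temperature.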

[17] = cAMP Responsive Elements (CRE) small molecule antagonists, cell-based qHTS assay (AID 1963591; active = well fitted inhibition curve with a large enough effect in the signal ratio in the repeat runs, not every such curve was filed as active; the % refers to the signal ratio)
Method in brief: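 Reporter line CRE-bla HEK 293T in dialyzed-FBS DMEM; cells preincubated 18 h, treated 3 h with compound plus NKH477 (0.25 uM final); LiveBLAzer FRET, 2 h RT.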

[18] = target: Beta-2 adrenergic receptor (Homo sapiens) (UniProt P07550); assay: Adrenergic beta2 receptor (ADRB2) small molecule antagonists, cell-based qHTS assay (AID 1963592); note: nearly all actives have a fitted effect of over 50% in size; note: potency is the fitted concentration of half-maximal effect
Sequence of Beta-2 adrenergic receptor (Homo sapiens) (P07550 whole entry, looked up): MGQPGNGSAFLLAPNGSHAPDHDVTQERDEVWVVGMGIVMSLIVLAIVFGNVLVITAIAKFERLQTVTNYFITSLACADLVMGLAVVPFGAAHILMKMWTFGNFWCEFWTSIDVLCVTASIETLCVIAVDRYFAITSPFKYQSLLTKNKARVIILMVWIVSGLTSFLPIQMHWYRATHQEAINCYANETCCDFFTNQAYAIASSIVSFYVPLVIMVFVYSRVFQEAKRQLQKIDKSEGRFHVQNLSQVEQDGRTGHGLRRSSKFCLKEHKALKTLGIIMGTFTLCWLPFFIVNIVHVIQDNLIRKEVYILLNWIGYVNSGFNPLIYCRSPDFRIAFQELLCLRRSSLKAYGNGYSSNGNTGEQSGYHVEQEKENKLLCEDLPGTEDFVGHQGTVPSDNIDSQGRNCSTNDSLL
Method in brief: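 Assay format: CHO-ADRB2 cells, 18-20hr seeding at 37C/5% CO2, then compound plus 1nM isoproterenol agonist mix for 0.5hr RT. Homogeneous time-resolved fluorescence cAMP detection after 1hr, expressed as 665/615 nm ratio.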

[19] = target: D(2) dopamine receptor (Homo sapiens) (UniProt P14416); assay: Dopamine D2 receptor (DRD2) small molecule agonists, cell-based qHTS assay (AID 1963594); note: nearly all actives have a fitted effect of over 35% in size
Sequence of D(2) dopamine receptor (Homo sapiens) (P14416 whole entry, looked up): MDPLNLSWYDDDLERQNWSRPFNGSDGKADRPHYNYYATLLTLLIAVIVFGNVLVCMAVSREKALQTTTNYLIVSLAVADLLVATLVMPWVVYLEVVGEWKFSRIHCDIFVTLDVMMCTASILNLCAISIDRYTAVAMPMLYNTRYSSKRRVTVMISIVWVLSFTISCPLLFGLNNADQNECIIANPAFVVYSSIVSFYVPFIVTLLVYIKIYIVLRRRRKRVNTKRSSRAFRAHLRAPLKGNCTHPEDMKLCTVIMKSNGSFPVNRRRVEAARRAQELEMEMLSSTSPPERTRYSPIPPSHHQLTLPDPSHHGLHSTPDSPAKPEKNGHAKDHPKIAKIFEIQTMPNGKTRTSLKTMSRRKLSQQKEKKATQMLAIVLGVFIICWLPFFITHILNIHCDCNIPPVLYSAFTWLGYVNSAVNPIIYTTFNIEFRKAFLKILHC
Method in brief: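 HEK293 cells stably expressing DRD2 were cultured 24 h at 37 C, then given Ro20-1724 (0.1 mM final) and compounds for 10 min at room temperature. NKH477 (200nM) was then added for 30 min. cAMP was read by HTRF.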

[20] = target: D(2) dopamine receptor (Homo sapiens) (UniProt P14416); assay: Dopamine D2 receptor (DRD2) small molecule antagonists, cell-based qHTS assay (AID 1963595; active = well fitted inhibition curve with a large enough effect in the signal ratio in the repeat runs, with a control signal flat; the % refers to the signal ratio)
Method in brief: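 Human DRD2 antagonist qHTS measuring cAMP by HTRF. The cells are exposed to compound for 10 min, then to NKH477 (200 nM) and quinpirole (12 nM) for 30 min at RT, with Ro20-1724 (0.1 mM) present throughout.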

Measured: Potency

C=C(C)C(N)=O
847 nM (active) and inactive: [14]
inactive: all other assays above

CCCCCCCCOc1ccc(C(=O)c2ccccc2)c(O)c1
inactive: all assays above

CC(=O)CC/C=C(\C)CCC=C(C)C
inactive: all assays above

COC(C)COC(C)COC(C)CO (configuration not stated)
inactive: all assays above

CCOCCOCCO
inactive: all assays above

CCCCCCCCC
inactive: all assays above

O=S1(=O)CCCO1
inactive: all assays above

OCC1CCCO1 (configuration not stated)
inactive: all assays above

C=C(C)C1CC=C(C)CC1 (configuration not stated)
inactive: all assays above

O=C(O)CN(CC(=O)O)CC(=O)O
inactive: all assays above

C=CC(=O)OCCC(=O)O
inactive: all assays above

C=CCOC(=O)C(=C)C
inactive: all assays above

NC(N)=S
inactive and 54.9 µM (active): [13]
inactive and 37.5 µM (active): [12]
inactive: all other assays above

COC(=O)c1ccc(C)cc1
inactive: all assays above

CC(=O)OCC(=O)[C@@]12N=C(C)O[C@@H]1C[C@H]1[C@@H]3CCC4=CC(=O)C=C[C@]4(C)[C@H]3[C@@H](O)C[C@@]12C
inactive: all assays above

Brc1nc2ccccc2s1
inactive: all assays above

Nc1ccc(Cl)cc1Cl
inactive: all assays above

CC(=O)c1ccc(O)cc1
not listed: [20]
inactive: all other assays above

Cc1ccc(S(=O)(=O)Oc2ccc(N=Nc3ccc(-c4ccc(N=Nc5c(O)ccc6cc(S(=O)(=O)O)cc(S(=O)(=O)O)c56)c(C)c4)cc3C)cc2)cc1
active: [1] 24.4 µM and 17.8 µM
inactive: all other assays above

CC(C)(CO)COC(=O)C(C)(C)CO
inactive: all assays above

Nc1cccc(C(F)(F)F)c1
inactive and 54.5 µM (active): [18]
inactive: all other assays above

CCNc1ccccc1
inactive: all assays above

Cc1ccc([N+](=O)[O-])c(C)c1
1.93 µM (active) and inactive: [2]
2.43 µM (active) and inactive: [1]
18.2 µM (active) and inactive: [9]
not listed: [17]
inactive: all other assays above

CC[Si](OC(C)=O)(OC(C)=O)OC(C)=O
not listed: [17]
inactive: all other assays above

CC(C)(N)CO
not listed: [18]
inactive: all other assays above

Nc1nc2ncc(CNc3ccc(C(=O)N[C@@H](CCC(=O)O)C(=O)O)cc3)nc2c(=O)[nH]1
not listed: [17]
inactive: all other assays above

CC1COC(=O)O1 (configuration not stated)
not listed: [16]
inactive: all other assays above

CCCCCCCC(=O)OCC(O)CO (configuration not stated)
not listed: [16]
inactive: all other assays above

CCCCCC(N)=O
not listed: [17]
inactive: all other assays above

— PubChem BioAssay (Tox21)
